From PubChem BioAssay (NCI)
Compounds without any hit were thinned out: in the full panel of roughly 83,000, 20% have a hit.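 The test compound was applied at a single concentration to cells in 96-well plates for 48 hours, and percent growth was recorded.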 Unmarked numbers belong to inactive results. Activity calls are given as the source filed them. The calls were made as follows: active = growth percent below 10; inactive = the rest.

The compounds below were run on RPMI-8226 leukemia (assay: NCI-60 one-dose screen, 48 h (100 = growth as untreated, 0 = no growth, -100 = all killed)). Conditions: 10 µM unless noted.

First: Cc1cc(O)c2c(c1)C[C@H]1[C@@H]3CC[C@H]4CC(=O)CC[C@]4(C)[C@H]3CC(=O)[C@]21C
Second: Cc1cc2c(cc1[N+](=O)[O-])NC(CNC(C)C)CC2 (stereo not given)
The growth of the first is lower: 56.6% for the first, 105% for the second.

Compared with `c1csc([C@@H]2C[C@@H]3Cc4ccc5ccccc5c4N2O3)c1`, `O=C1Nc2ccccc2C12Nc1cc(Cl)ccc1S2` (stereo not given) is lower in growth: 95.5% for the first, 42% for the second.

Compared with `O=C(Nc1cccc([N+](=O)[O-])c1)c1cccc(C(=O)Nc2cccc([N+](=O)[O-])c2)c1`, `O=[N+]([O-])c1ccc2c(c1)S(=O)c1cc([N+](=O)[O-])ccc1N2` is higher in growth: 65.9% for the first, 103% for the second.

Going from `CN(CC(=O)Nc1nc2ccccc2[nH]1)S(=O)(=O)c1ccc(Cl)cc1` to `COc1ccc(C(=O)Nc2nc(-c3ccc(Cl)cc3)cs2)cc1`, the growth rises from 57.5% to 94.4%.

Going from `OCc1nnn(-c2ccccc2)c1CO` to `NC(=O)c1ccccc1NC(=O)c1ccccc1Cl`, the growth falls from 101% to 85%.

Compared with `CO[C@H]1/C=C/O[C@@]2(C)Oc3c(C)c(O)c4c(O)c(c(/C=N/N5C(C)CN(Cc6ccccc6)CC5C)c(O)c4c3C2=O)NC(=O)/C(C)=C\C=C\[C@H](C)[C@H](O)[C@@H](C)[C@@H](O)[C@@H](C)[C@H](OC(C)=O)[C@@H]1C` (stereo not given in full), `CCOC(=O)/C=C(/C)Sc1cc(O)c2ccccc2c1O` is lower in growth: 83.5% for the first, 40.7% for the second.

Compared with `Cn1cc(-c2csc(-c3cn(C)c4ncccc34)n2)c2cc(Br)cnc21`, `O=C(Oc1ccc[nH]c1=O)c1cccc(Cl)c1` is higher in growth: 79.3% for the first, 108% for the second.

First: CCCCSc1cc(C)nc(N)n1
Second: CCC(C)CC(C)C(=O)c1c(O)ccn(O)c1=O (stereo not given)
The growth of the first is higher: 73.4% for the first, 11.7% for the second.

In the case of `CCS(=O)(=O)OCCCl`, the growth is reported as 120%.

With `COc1ccccc1[C@H]1c2[nH]c3ccccc3c2C[C@H]2C(=O)N(CCCCCCC(=O)NO)CC(=O)N12` the growth was -1.71% (active).
`C=C(C)[C@H]1CC/C(C)=C/CC[C@]2(C)O[C@H]2CC/C(C=O)=C\C1O` (stereo not given in full) was tested, and the growth was -17.5% (active).
For `C[C@@H]1CC[C@H]2[C@@H](C)C(O)O[C@@H]3O[C@]4(C)CC[C@@H]1[C@]32OO4` (stereo not given in full), the growth was 3.35% (active).
With `CN(C)c1ccc(/C=C\c2ccnc3ccccc23)cc1` the growth was -18.1% (active).
For `COC(=O)CC1=C(C)/C(=C/c2[nH]c(-c3ccc[nH]3)cc2OC)N=C1C`, the growth was -55.3% (active).

For `CCCc1cc(=O)n2c(C(=O)Nc3ccccc3OC)c(C(=O)Nc3ccc(F)cc3)sc2n1`, the growth was 30.5% [30 µM].

What follows are compounds tested on OVCAR-8 ovarian in the same assay as above. Conditions: 10 µM unless noted.

Compared with `Cc1cc(C)n(C(=O)c2nn(-c3ccc(Cl)cc3)cc2O)n1`, `COc1ccc(C(=O)Nc2nc(-c3ccc(Cl)cc3)cs2)cc1` is higher in growth: 26.3% for the first, 103% for the second.

First: C[n+]1ccc(Nc2ccc(NC(=O)c3ccc(Nc4cc[n+](C)c5ccc(N)cc45)cc3)cc2)cc1
Second: O=C(O)c1ccc(NC(=O)c2ccc(Nc3ccnc(C(F)(F)F)c3)cc2)cc1
The growth of the first is lower: 94.8% for the first, 102% for the second.

Going from `COc1ccc(-c2nnc(COc3ccc(NC(=O)Nc4cc(C(F)(F)F)cc(C(F)(F)F)c4)cc3F)o2)cc1` to `COc1ccc(OC)c(NC(=O)c2cc3oc4ccccc4c3cc2O)c1`, the growth rises from 11.4% to 86.7%.

First: O=C1c2ccccc2-c2c1nc1ccccc1[n+]2[O-]
Second: CSc1nnc(C2=CC(=O)c3ccccc3C2=O)n1-c1ccccc1
The growth of the first is higher: 108% for the first, 94.6% for the second.

Going from `Oc1ccccc1/C=N\Nc1ccccc1` to `NC(=O)c1ccccc1NC(=O)c1ccccc1Cl`, the growth rises from 52% to 99.4%.

Going from `O=C(Nc1cccc2ccccc12)c1cc2c(cc1Br)OCO2` to `c1csc([C@@H]2C[C@@H]3Cc4ccc5ccccc5c4N2O3)c1`, the growth falls from 106% to 96.9%.

Compared with `COc1ccc2[nH]cc(/C=C3/C(=O)Nc4ccc(Cl)cc43)c2c1`, `O=C1Nc2ccccc2C12Nc1cc(Cl)ccc1S2` (stereo not given) is higher in growth: 52% for the first, 104% for the second.

Going from `O=c1[nH]c(=O)n(C2CC(O)C(CO)O2)cc1C(F)(F)F` (stereo not given) to `C=C(C)[C@H]1CC/C(C)=C/CC[C@]2(C)O[C@H]2CC/C(C=O)=C\C1O` (stereo not given in full), the growth rises from 48.5% to 107%.

Compared with `CN1CCN(Cc2ccc(NC(=O)c3[nH]ncc3Nc3ccnc4ccnn34)cc2)CC1`, `CN(CC(=O)Nc1nc2ccccc2[nH]1)S(=O)(=O)c1ccc(Cl)cc1` is higher in growth: 61.8% for the first, 95.2% for the second.

Going from `Nc1cc(Cl)c(S(N)(=O)=O)cc1S(N)(=O)=O` to `O=[N+]([O-])c1ccc2c(c1)S(=O)c1cc([N+](=O)[O-])ccc1N2`, the growth falls from 115% to 101%.

Compared with `Cc1cc(O)c2c(c1)C[C@H]1[C@@H]3CC[C@H]4CC(=O)CC[C@]4(C)[C@H]3CC(=O)[C@]21C`, `C[C@@H]1CC[C@H]2[C@@H](C)C(O)O[C@@H]3O[C@]4(C)CC[C@@H]1[C@]32OO4` (stereo not given in full) is lower in growth: 97.4% for the first, 19.2% for the second.

Compared with `COc1ccccc1[C@H]1c2[nH]c3ccccc3c2C[C@H]2C(=O)N(CCCCCCC(=O)NO)CC(=O)N12`, `O=C(Oc1ccc[nH]c1=O)c1cccc(Cl)c1` is higher in growth: 36.9% for the first, 113% for the second.

First: O=C(Nc1cccc([N+](=O)[O-])c1)c1cccc(C(=O)Nc2cccc([N+](=O)[O-])c2)c1
Second: CN(C)c1ccc(/C=C\c2ccnc3ccccc23)cc1
The growth of the first is lower: 28.6% for the first, 63.6% for the second.

Going from `OCc1nnn(-c2ccccc2)c1CO` to `CCOC(=O)/C=C(/C)Sc1cc(O)c2ccccc2c1O`, the growth falls from 109% to 24.3%.

Going from `Cc1cc2c(cc1[N+](=O)[O-])NC(CNC(C)C)CC2` (stereo not given) to `CCC(C)CC(C)C(=O)c1c(O)ccn(O)c1=O` (stereo not given), the growth falls from 115% to 17.8%.

First: CO[C@H]1/C=C/O[C@@]2(C)Oc3c(C)c(O)c4c(O)c(c(/C=N/N5C(C)CN(Cc6ccccc6)CC5C)c(O)c4c3C2=O)NC(=O)/C(C)=C\C=C\[C@H](C)[C@H](O)[C@@H](C)[C@@H](O)[C@@H](C)[C@H](OC(C)=O)[C@@H]1C (stereo not given in full)
Second: Cn1cc(-c2csc(-c3cn(C)c4ncccc34)n2)c2cc(Br)cnc21
The growth of the first is lower: 75.6% for the first, 94.3% for the second.

Compared with `CCCCSc1cc(C)nc(N)n1`, `CCS(=O)(=O)OCCCl` is lower in growth: 107% for the first, 103% for the second.

For `COC(=O)[C@]12CC[C@@H](C)[C@H](C)[C@@H]1C1=CC[C@@H]3[C@@]4(C)C=C(O)C(=O)[C@@]5(C)COC(=C54)C[C@@]3(C)[C@]1(C)CC2`, the growth was -20.5% (active).
With `COC(=O)CC1=C(C)/C(=C/c2[nH]c(-c3ccc[nH]3)cc2OC)N=C1C` the growth was 6.58% (active).

`CCCc1cc(=O)n2c(C(=O)Nc3ccccc3OC)c(C(=O)Nc3ccc(F)cc3)sc2n1` was tested, and the growth was 18.5% [30 µM].
